In ChEMBL document CHEMBL3988442, “University of Dundee, Small-Polar-MMV Screening Library” (2021):
Where “and” joins values, the source holds several entries; their conditions need not be identical. Equal entries are not always repeated. Among all 67,000 compounds or so, about 40 (0.06%) showed an effect of 50% or more. The entries come from a sample that favours strong results as a whole.

These molecules were tested against T1, Coenzyme A biosynthesis bifunctional protein CoaBC (Mycobacterium tuberculosis (strain ATCC 25618 / H37Rv)) (UniProt P9WNZ1) (assay: Biomol Green assay for MtCoaBC inhibitor, OD650 read). Settings: 30 µM.
T1 sequence (whole entry): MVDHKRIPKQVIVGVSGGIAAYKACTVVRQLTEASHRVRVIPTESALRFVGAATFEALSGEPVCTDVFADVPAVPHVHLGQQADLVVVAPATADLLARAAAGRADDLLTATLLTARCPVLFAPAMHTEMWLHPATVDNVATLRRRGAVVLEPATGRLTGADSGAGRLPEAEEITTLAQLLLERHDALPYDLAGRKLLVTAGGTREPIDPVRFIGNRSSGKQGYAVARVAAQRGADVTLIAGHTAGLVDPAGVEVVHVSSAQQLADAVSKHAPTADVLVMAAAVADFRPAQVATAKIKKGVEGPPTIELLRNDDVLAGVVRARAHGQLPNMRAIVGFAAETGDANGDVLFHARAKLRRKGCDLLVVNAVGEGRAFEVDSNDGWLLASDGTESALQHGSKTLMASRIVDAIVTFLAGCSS
Format: functional
Parameters: scale not given: in the data most compounds retested in dose-response had high values

Structure (SMILES) | Percent Effect
CO[C@@H]1CN(Cc2scnc2C)[C@@H]2CCCO[C@@H]21 | -51.5%
O=C1CC(c2ccc(O)cc2)c2sc(C(=O)O)c(-c3ccccc3)c2N1 (configuration not stated) | 1.28%
Cc1noc([C@H]2C[C@@H]3CCN(CC4CC4)C[C@H]3O2)n1 | -1.9%
Cc1ccc(NC2(C(=O)N3CCn4cncc4C3)CCCCC2)cc1C | 4.82%
O=C(NCC1CC1)[C@@H]1C[C@@H]2OCCN[C@@H]2C1 | -1.96%
COCCC(Cc1cccc(Br)c1)C(=O)N(C)C (configuration not stated) | -3.54%
COc1cc(O)cc2c1C(=O)CC(c1ccc(O)cc1)O2 (configuration not stated) | 65.2% and 48.7%
O=C(c1cnccn1)N1C[C@@H]2C[C@@H](c3nc(C4CC4)cs3)O[C@@H]2C1 | 2.75%
CCC1=N[C@@]2(CC[C@@H]3CN(S(=O)(=O)CC)C[C@@H]32)C(=O)N1CC(C)C | 2.92%
CC(C)OC(=O)N1C[C@H]2CC[C@@H]1CN(Cc1cccnc1)C2 | 5.14%
Cc1ccc(-n2cc(S(=O)(=O)Nc3cccc(C(=O)O)c3C)cn2)cc1 | 0.726%
Cc1cnn(CC2CCCN2Cc2ncc(-c3ccccc3)o2)c1 (configuration not stated) | 2.73%
COc1ccc(CCC2CCCN(CC(=O)O)C2)cc1 (configuration not stated) | 0.988%
Cc1nc(-c2ccc(CC(=O)N3CCNC(=O)C3)cc2)cs1 | -8.27%
O=C(COCCOc1ccccc1)NC1CCN(C(=O)C2CC2)CC1 | -27.3%
CN(C)C(=O)CN1C[C@@H]2CC[C@H](C1)N(C/C=C/c1ccc(F)cc1)C2 | -5.7%
Cn1nc(-c2cccs2)cc1[C@H]1CN2CC[C@H]1C[C@@H]2CN | -39.9%
COCC(=O)NC(CC(C)C)c1nc2cccnc2n1C (configuration not stated) | -0.123%
Cn1cc(CN2CC[C@H]3O[C@H](C(=O)NC4CC4)CC[C@H]32)c2ccccc21 | -3.06%
CCOC(=O)[C@]12CCCN(Cc3ccco3)C[C@H]1CN(CCN(C)C)C2 | 3.17%
Cc1ccc(CN2CC[C@H]3OCC[C@@H](C(=O)NC4CC4)[C@@H]3C2)o1 | 3.34%
COc1ccc(C2CC(=O)c3c(O)cc(O)cc3O2)cc1O (configuration not stated) | 17.8%
COc1ccc(-n2cc(CNC(=O)c3ccccn3)nn2)cc1 | 6.21%

Structure (SMILES) | Percent Effect
c1cnn([C@@H]2CN(Cc3nccs3)[C@@H]3CCCO[C@@H]32)c1 | 2.08%
c1ccc(CN2C[C@@H]3COC[C@]3(COCC3CCOCC3)C2)nc1 | 9.51%
O=C(C1CCOCC1)N1CCN2C(=O)N(Cc3ccc(F)cc3)C[C@H]2C1 | 12%
Cn1cc(CN2C[C@H]3CCC[C@@H](CNc4ncccn4)[C@H]3C2)cn1 | -2.24%
CN(Cc1nnc2n1CCC2)S(=O)(=O)c1ccc(Br)cc1Cl | -1.49%
O=C(O)COc1ccc(CN2CCCC(Cc3cccnc3)C2)cc1 (configuration not stated) | 0.485%
CN1[C@H](Cn2cccn2)C[C@@H]2CN(Cc3cccs3)CC[C@@H]21 | 5.67%
O=C(c1ccsc1)N1CCO[C@@H]2CN(Cc3cccs3)C[C@@H]2C1 | -4.58%
CS(=O)(=O)N1CC[C@H]2[C@H](C[C@@H](Cn3cncn3)N2CC2CC2)C1 | 5%
COc1cccc(CC(=O)N2CC[C@H]3[C@@H]2CCC(=O)N3C)c1 | -4.44%
Cc1nnc(N2C[C@H](Oc3ccccn3)[C@H]3OCCC[C@H]32)s1 | 4.91%
CC(C)N(Cc1ccc(Cl)c(Cl)c1)C(=O)CCn1cncn1 | 5.9%
O=C(c1ccco1)N1CC[C@@H]2[C@H]1CCC(=O)N2c1ccccc1 | 3.58%
c1cc(COC[C@@]23CCC[C@@H]2CN(C2CCOCC2)C3)ccn1 | 6.42%
CCN1C[C@H]2CCN(C(=O)NC)CC[C@H]2S1(=O)=O | 8.02%
COCc1nc2cc(NCc3ccc(C)o3)ccc2o1 | 13%
Cn1cc(N2C[C@@H]3CN(Cc4ccoc4)C[C@@H]3C2=O)cn1 | -6.36%
Cc1nc(C2CCCN(C(=O)c3cc(Cl)c[nH]3)C2)no1 (configuration not stated) | 2.57%
O=C(N1CCCO1)[C@@]12CCO[C@@H]1CCN(Cc1ccsc1)C2 | -8.02%
Cc1cc(NC(=O)C2CCN(c3nnc(C)c(C)c3C#N)CC2)no1 | 2.42%
COc1ccc(CN2CCCC2)cc1Oc1ccc2c(c1)CC(CN)O2 (configuration not stated) | 4.1%
CN(C)CCN1CCO[C@H]2CN(C(=O)c3ccsc3)C[C@H]21 | 0.976%
Cc1ccc(OCC(=O)N2CCN[C@H]3CS(=O)(=O)C[C@H]32)cn1 | 12%

Structure (SMILES) | Percent Effect
CN1CCN(C[C@H]2OC[C@@H]3CCN(Cc4ccsc4)C[C@@H]32)CC1 | -5.68%
COc1ccc(CN2C[C@H]3CCC[C@@H](CN(C)C4CC4)[C@H]3C2)cn1 | -25.8%
COCc1cccc(C(=O)N2C[C@H]3CC[C@@H]2CN(Cc2cscn2)C3)n1 | 1.53%
Cn1cccc1C(=O)N1CC[C@H]2C[C@@H](c3ccncn3)O[C@@H]2C1 | 1.03%
COCCNC(=O)[C@H]1CN(Cc2sccc2C)C[C@H]2OCC[C@@H]12 | 2.59%
Cc1cccc(CN2CC[C@@H]3[C@@H]2CCN3C(=O)c2cnoc2C)n1 | 8.49%
Cn1cc(C(=O)N2CC[C@@]3(O)CCN(C4CCCCC4)C[C@H]3C2)cn1 | 0.467%
CC(=O)N1C[C@H]2CNC[C@@]2(C(=O)NCCCOc2cccnc2)C1 | 3.58%
CN(C)CCO[C@@H]1CC[C@H]2[C@H]1OCCN2C(=O)c1ccccc1F | 3.95%
Cc1ccsc1CN1C[C@@H]2COC[C@]2(CNC(=O)c2ccco2)C1 | 2.1%
O=C(NC1CCN(C2CC2)C1)c1cn(-c2ccc(F)cc2)nn1 (configuration not stated) | -3.95%
Cc1ccc(CN2CCC3(CC2)CC3CN(C)Cc2cccnc2)o1 (configuration not stated) | -31.5%
CN(Cc1ccccn1)C(=O)[C@H]1CO[C@H]2CCN(CC3CC3)C[C@H]2C1 | 1.98%
CCC1(CNC(=O)NC(c2nnc3n2CCC3)C(C)C)CCC1 (configuration not stated) | -3.55%
CN(C)C(C(=O)N1CCC(CCO)CC1)c1ccccc1F (configuration not stated) | 10.1%
CN(Cc1cccnc1)C1COC2(CCN(Cc3nccs3)CC2)C1 (configuration not stated) | 1.85%
COCCN1CCC2(CC1)CN(CCn1cccn1)C(=O)CO2 | -1.25%
COCCNC(=O)C[C@@H]1COC[C@H]2CN(CC3CCOCC3)C[C@@H]12 | -2.48%
CC(C)N1[C@H](Cn2cncn2)C[C@@H]2CN(Cc3nccn3C)CC[C@@H]21 | 4.19%
O=C(c1cscn1)N1C[C@@H]2C[C@@H](c3nnc(C4CC4)o3)O[C@@H]2C1 | 0.38%
c1cnc(N2CCO[C@H]3[C@H](OCC4CCOCC4)CC[C@@H]32)nc1 | 1.73%
